Reference: PubChem BioAssay (NCATS)
“And” between values parts separate entries of the source, which are not always exact repeats. Equal entries are not always repeated. Inconclusive results are not listed. The source made the active and inactive calls. Unless noted, calls come from the whole dose curve; as a rule, active = well fitted curve in the direction sought with a large enough effect; inconclusive = small, poorly fitted or top-dose-only effect, or another doubt; inactive = no such curve, though single readings can be large; an effect the other way counts as inactive or inconclusive.

How the values were obtained:
[1] = NS1 protein of Zika virus - qHTS assay to identify small molecule inhibitors in human HEK 293 cells (AID 1347053); note: nearly all actives have a fitted effect of over 55% in size; note: potency is the fitted concentration of half-maximal effect
How it was run: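 Compound-treated (1 h pre-infection) HEK 293 cells infected with ZIKV MR766, MOI = 0.5; after 24 h at 37 C, NS1 read by TR-FRET; data normalized to uninfected and infected controls.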

[2] = target: T1, Tyrosine-protein phosphatase non-receptor type substrate 1 (Homo sapiens) + Leukocyte surface antigen CD47 (Homo sapiens) (UniProt P78324+Q08722); assay: CD47-SIRPalpha protein protein interaction - LANCE assay qHTS validation (AID 1347057; active = well fitted curve in the direction sought with a large enough effect in the signal ratio, with a control signal flat, not every such curve was filed as active; the % refers to the signal ratio; note: series mostly up to about 38 µM)
How it was run: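 Inhibition of soluble CD47/SIRPalpha ectodomain association by titrated compounds, measured as 665/615 nm time-resolved FRET ratio after sequential 30 min room-temperature incubations.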

[3] = target: T1, Tyrosine-protein phosphatase non-receptor type substrate 1 (Homo sapiens) + Leukocyte surface antigen CD47 (Homo sapiens); assay: CD47-SIRPalpha protein protein interaction - HTRF assay qHTS validation (AID 1347058; active = well fitted curve in the direction sought with a large enough effect in the signal ratio, not every such curve was filed as active; the % refers to the signal ratio; note: series mostly up to about 38 µM)
How it was run: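 Soluble extracellular domains (6His-CD47, Avi-tag-biotinylated SIRPalpha) in PBS pH 7.4 with 0.05% IGEPAL CA-630. Compounds were preincubated 30 min at RT with CD47 and anti-His-Eu, then SIRPalpha and SAV-XL665 were added. TR-FRET 665/615 ratio.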

[4] = target: T1, Tyrosine-protein phosphatase non-receptor type substrate 1 (Homo sapiens) + Leukocyte surface antigen CD47 (Homo sapiens); assay: CD47-SIRPalpha protein protein interaction - Alpha assay qHTS validation (AID 1347059);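 note: bead proximity luminescence from CD47 binding SIRPalpha after compound preincubation with SIRPalpha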
How it was run: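 AlphaScreen signal between CD47-His (12.5 nM) and biotin-SIRPalpha (25 nM) soluble extracellular domains, bead-captured via Ni-NTA and streptavidin. Compounds, in 7-point titrations, met SIRPalpha 30 min before CD47; PBS pH 7.4 with 0.05% IGEPAL.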

[5] = target: Parathyroid hormone/parathyroid hormone-related peptide receptor (Homo sapiens) (UniProt Q03431); assay: qHTS for PTHR1 Agonists: Optimization Screen against the NCGC LOPAC library (AID 1347079);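 note: GloSensor cAMP luminescence in HEK-293 GP2 cells expressing human PTHR1 with IBMX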
How it was run: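 Signal increase flags agonism. GP2 cells, derived from HEK-293, express human PTHR1 and a GloSensor cAMP construct.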

[6] = target: N-terminal Xaa-Pro-Lys N-methyltransferase 1 (Homo sapiens) (UniProt Q9BV86); assay: qHTS Assay for Inhibitors of N-terminal methyltransferase 1 (NTMT1): LOPAC validation of the NTMT1 SAHH-coupled ThioGlo3 Assay (AID 1347143);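 note: SAH from peptide methylation measured as thiol fluorescence via SAHH coupling and ThioGlo3; nearly all actives have a fitted effect of over 70% in size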; note: potency is the fitted concentration of half-maximal effect
How it was run: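 NTMT1 125nM + cpds (various conc.), 1 min RT; add SAM 100uM/SAHH 10uM/ThioGlo3 15uM (addition mix). SAHH-coupled thiol detection, Ex340/Em450, t0 and 30 min RT; signal normalized to background. LOPAC 1280-cpd pilot.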

[7] = tested on: Zika virus NS2B-NS3 protease (unlinked); assay: Optimization of GU AMC qHTS for Zika virus inhibitors: Unlinked NS2B-NS3 protease assay (AID 1347151); note: nearly all actives have a fitted effect of over 80% in size; note: potency is the fitted concentration of half-maximal effect
How it was run: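 Noncovalent complex of NS2B hydrophilic domain and NS3 protease domain, 25 nM final, in 10 mM Tris-HCl pH 8.0, 0.01% Tween 20. AMC fluorescence change over 15 min at room temperature was fitted to a 4-parameter Hill equation.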

[8] = target: Furin (Homo sapiens) (UniProt P09958); assay: Furin counterscreen qHTS for Zika virus inhibitors (AID 1347149); note: potency is the fitted concentration of half-maximal effect; nearly all actives have a fitted effect of over 70% in size
How it was run: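 Counterscreen measures cleavage of 2 microM BOC-RVRR-AMC, below its ~15 microM Km, by 5 nM full-length human furin at pH 7.0 after a 15-min compound preincubation. Inhibition derives from the 15-min fluorescence increase at 37C.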

[9] = tested on: Zika virus NS2B-NS3 protease (linked construct); assay: Confirmatory screen NINDS AMC qHTS for Zika virus inhibitors (AID 1347152); note: nearly all actives have a fitted effect of over 70% in size; note: potency is the fitted concentration of half-maximal effect
How it was run: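 Purified NS2B-NS3 protease with NS2B hydrophilic domain linked to NS3 protease domain by flexible linker, 1 nM final in 10 mM Tris-HCl pH 8.0, 0.01% Tween 20. Compounds preincubated 15 min, room temperature; Bz-Nle-KRR-AMC 10 microM (Km 18.3 µM); 15-min fluorescence change, 4-parameter Hill fit.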

[10] = tested on: Zika virus NS2B-NS3 protease (unlinked complex); assay: Confirmatory screen GU AMC qHTS for Zika virus inhibitors (AID 1347153); note: nearly all actives have a fitted effect of over 70% in size
How it was run: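 Unlinked enzyme 25 nM, Tris pH 8.0/0.01% Tween 20; cpd 15 min RT, dark; + AMC substrate 10 µM (Km 18.3 µM); 340/450 nm read at t0 and 15 min; % inhibition → 4-param fit.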

[11] = Confirmatory screen NINDS Rhodamine qHTS for Zika virus inhibitors (AID 1347161);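 note: purified Zika NS2B-NS3 protease with linked NS2B cofactor domain and Rhodamine110 peptide substrate; series mostly up to about 110 µM; nearly all actives have a fitted effect of over 60% in size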
How it was run: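 In 10 mM Tris-HCl pH 8.0 containing 0.01% Tween 20, linked NS2B-NS3 protease (25 nM final) is exposed to test compounds for 15 min. Cleavage of 1.5 microM Rhodamine110 substrate is tracked by fluorescence over 15 min.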

[12] = Vero cells viability qHTS for Zika virus inhibitors (AID 1347167)
How it was run: (§1)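 Luminescent ATP readout (CellTiter Glo) after 30 min at 37 degrees C gives viability; cells in DMEM + 4% FBS were treated 24 to 48 hours with compound, following overnight attachment.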

[13] = HepG2 cells viability qHTS for Zika virus inhibitors (AID 1347168)
How it was run: as §1

[14] = tested on: Zika virus NS2B-NS3 protease; assay: Primary screen GU AMC qHTS for Zika virus inhibitors (AID 1347154); note: nearly all actives have a fitted effect of over 70% in size; note: potency is the fitted concentration of half-maximal effect
How it was run: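 Fluorogenic AMC-substrate cleavage by noncovalent NS2B-NS3 protease complex (25 nM, pH 8.0 Tris buffer with Tween 20) followed for 15 minutes at room temperature (~20% conversion). Percent inhibition from ex340/em450 signal change, fitted by 4-parameter Hill equation.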

Measured: Potency

N-terminal Xaa-Pro-Lys N-methyltransferase 1 (Homo sapiens), sequence (Q9BV86 whole entry, looked up): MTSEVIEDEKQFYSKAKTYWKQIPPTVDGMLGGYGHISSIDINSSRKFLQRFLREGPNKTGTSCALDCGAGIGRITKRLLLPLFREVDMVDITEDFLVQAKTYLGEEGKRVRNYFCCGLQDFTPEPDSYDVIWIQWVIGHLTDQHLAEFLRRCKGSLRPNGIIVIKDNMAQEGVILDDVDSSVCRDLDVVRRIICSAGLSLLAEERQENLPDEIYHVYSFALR
Parathyroid hormone/parathyroid hormone-related peptide receptor (Homo sapiens), sequence (Q03431 whole entry, looked up): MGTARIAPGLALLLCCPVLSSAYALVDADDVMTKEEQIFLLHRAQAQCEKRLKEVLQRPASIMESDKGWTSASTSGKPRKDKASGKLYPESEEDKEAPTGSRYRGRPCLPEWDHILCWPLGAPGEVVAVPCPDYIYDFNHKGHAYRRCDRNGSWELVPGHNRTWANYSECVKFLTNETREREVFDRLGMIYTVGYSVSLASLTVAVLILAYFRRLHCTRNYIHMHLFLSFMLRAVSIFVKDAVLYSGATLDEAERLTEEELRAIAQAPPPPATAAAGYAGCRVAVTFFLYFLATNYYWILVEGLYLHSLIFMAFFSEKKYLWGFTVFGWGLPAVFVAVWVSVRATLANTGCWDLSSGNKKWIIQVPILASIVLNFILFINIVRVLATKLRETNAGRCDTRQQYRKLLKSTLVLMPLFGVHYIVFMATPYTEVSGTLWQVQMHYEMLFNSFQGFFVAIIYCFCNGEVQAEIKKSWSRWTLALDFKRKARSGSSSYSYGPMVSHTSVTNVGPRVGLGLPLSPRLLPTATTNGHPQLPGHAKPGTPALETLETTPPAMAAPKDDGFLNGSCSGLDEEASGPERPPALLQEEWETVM
T1 sequence (P78324 whole entry, looked up, the tested form may be a part): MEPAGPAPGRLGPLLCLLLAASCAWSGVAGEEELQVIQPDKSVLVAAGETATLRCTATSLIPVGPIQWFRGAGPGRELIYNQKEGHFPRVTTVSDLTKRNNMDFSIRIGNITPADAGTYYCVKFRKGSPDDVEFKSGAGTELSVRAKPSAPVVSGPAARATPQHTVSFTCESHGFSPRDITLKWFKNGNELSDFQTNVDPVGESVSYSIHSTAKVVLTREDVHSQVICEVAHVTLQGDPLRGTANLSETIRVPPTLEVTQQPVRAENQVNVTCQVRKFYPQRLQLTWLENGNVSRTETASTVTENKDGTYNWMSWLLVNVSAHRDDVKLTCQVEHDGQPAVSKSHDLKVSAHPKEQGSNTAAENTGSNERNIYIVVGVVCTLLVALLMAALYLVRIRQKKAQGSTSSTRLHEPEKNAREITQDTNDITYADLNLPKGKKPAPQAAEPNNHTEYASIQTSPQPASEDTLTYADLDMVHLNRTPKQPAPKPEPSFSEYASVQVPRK
T1 sequence (Q08722 whole entry, looked up, the tested form may be a part): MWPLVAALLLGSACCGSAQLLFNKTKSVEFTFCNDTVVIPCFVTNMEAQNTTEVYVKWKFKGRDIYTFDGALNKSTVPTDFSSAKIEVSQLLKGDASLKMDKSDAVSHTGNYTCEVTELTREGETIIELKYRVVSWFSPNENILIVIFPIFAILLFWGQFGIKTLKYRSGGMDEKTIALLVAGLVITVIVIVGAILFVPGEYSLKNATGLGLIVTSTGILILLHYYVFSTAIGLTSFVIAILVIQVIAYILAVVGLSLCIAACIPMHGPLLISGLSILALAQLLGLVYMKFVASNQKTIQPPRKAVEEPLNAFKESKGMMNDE
Furin (Homo sapiens), sequence (P09958 whole entry, looked up): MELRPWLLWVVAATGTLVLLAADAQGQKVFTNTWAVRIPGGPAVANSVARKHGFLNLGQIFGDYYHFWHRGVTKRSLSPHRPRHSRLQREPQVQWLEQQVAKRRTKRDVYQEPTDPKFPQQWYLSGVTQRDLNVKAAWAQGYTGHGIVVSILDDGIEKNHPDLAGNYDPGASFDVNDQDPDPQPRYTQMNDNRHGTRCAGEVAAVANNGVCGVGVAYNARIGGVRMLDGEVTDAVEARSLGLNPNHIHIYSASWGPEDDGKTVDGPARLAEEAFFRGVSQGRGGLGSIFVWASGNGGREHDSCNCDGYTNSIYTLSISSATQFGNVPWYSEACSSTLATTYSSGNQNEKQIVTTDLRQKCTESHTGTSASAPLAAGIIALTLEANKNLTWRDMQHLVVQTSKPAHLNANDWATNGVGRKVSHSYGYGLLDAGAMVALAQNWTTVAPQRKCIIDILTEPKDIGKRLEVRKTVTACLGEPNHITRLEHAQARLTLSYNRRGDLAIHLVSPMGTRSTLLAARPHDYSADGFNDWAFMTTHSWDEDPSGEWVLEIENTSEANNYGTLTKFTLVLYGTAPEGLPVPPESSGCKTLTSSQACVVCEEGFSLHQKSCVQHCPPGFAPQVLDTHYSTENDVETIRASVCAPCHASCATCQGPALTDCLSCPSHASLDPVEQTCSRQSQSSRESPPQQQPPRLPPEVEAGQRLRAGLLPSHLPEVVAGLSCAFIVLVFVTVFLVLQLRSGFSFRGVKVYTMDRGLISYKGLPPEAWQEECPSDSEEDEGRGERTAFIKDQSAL

Cc1cccc(C2CN(C)CCc3c2cc(O)c(O)c3Cl)c1 (stereo unspecified)
active: [6] 56.2 µM
inactive: [1] | [2] | [3] | [4] | [5] | [7]

CCOC(=O)C12CC1/C(=N/O)c1ccccc1O2 (stereo unspecified)
inactive: [1] | [2] | [3] | [4] | [5] | [6] | [7]

Nc1nc2[nH]c(=O)cnc2c(=O)[nH]1
inactive: [1] | [2] | [3] | [4] | [5]
active: [6] 56.2 µM | [7] 13.4 µM

NCC(O)(CS(=O)(=O)O)c1ccc(Cl)cc1 (stereo unspecified)
inactive: [1] | [2] | [3] | [4] | [5] | [6]

O=c1oc(Cl)c(Cl)c2ccccc12
inactive: [1] | [2] | [3] | [4] | [5] | [7]
active: [6] 50.1 µM

Nn1nnc2ccccc21
inactive: [1] | [2] | [3] | [4] | [5] | [6] | [7]

C=CCN1CCc2cc(O)c(O)cc2C(c2ccccc2)C1 (stereo unspecified)
inactive: [1] | [2] | [3] | [4] | [5] | [7]
active: [6] 35.5 µM

COc1ccc2c(c1)c(CC(=O)O)c(C)n2Cc1ccc(Cl)cc1
inactive: [1] | [2] | [3] | [4]

NC(C(=O)N[C@@H]1C(=O)N2C(C(=O)O)=C(Cl)CS[C@H]12)c1ccccc1 (stereo partly specified)
inactive: [1] | [2] | [3] | [4] | [5] | [6]

COc1cc2c(CCNC(C)=O)c[nH]c2cc1O
active: [8] 27.1 µM | [7] 26.7 µM
inactive: [1] | [2] | [3] | [4] | [5] | [6] | [9] | [10] | [11] | [12] | [13]

O=c1onc2n1-c1cc(Br)ccc1OC2
inactive: [1] | [2] | [3] | [4] | [5] | [6]

Cn1ccnc1
inactive: [1] | [2] | [3] | [4] | [5] | [6] | [7]

Oc1cc(O)c2c(c1)O[C@H](c1ccc(O)c(O)c1)[C@@H](O)C2
inactive: [1] | [2] | [3] | [4] | [5]
active: [6] 44.7 µM

CC1=C(C(=O)O)N2C(=O)[C@@H](NC(=O)C(N)C3=CCC=CC3)[C@H]2SC1 (stereo partly specified)
inactive: [1] | [2] | [3] | [4] | [5] | [6] | [7]

C[C@](Cc1ccc(O)c(O)c1)(NN)C(=O)O
inactive: [1] | [2] | [3] | [4] | [5] | [7]
active: [6] 39.8 µM

N=C(N)c1ccc(OCCCCCOc2ccc(C(=N)N)cc2)cc1 (tested in a mixture with another compound)
inactive: [1] | [2] | [3] | [4] | [5]
active: [6] 20 µM

N[C@@H](Cc1c[nH]c2ccccc12)C(=O)O
inactive: [1] | [2] | [3] | [4] | [5] | [6] | [7]

NC(N)=N[C@@H](CCC(=O)O)C(=O)O
inactive: [1] | [2] | [3] | [4] | [5] | [6] | [7]

O=C(O)C1CCCNC1 (stereo unspecified)
inactive: [1] | [2] | [3] | [4] | [5] | [6]

CNC(=O)c1cc2c(cn1)[nH]c1ccccc12
active: [6] 56.2 µM | [8] 24.1 µM | [7] 26.7 µM | [9] 24.1 µM | [14] 21.2 µM and 18.9 µM
inactive: [1] | [2] | [3] | [4] | [5] | [10] | [12] | [13]

O=C(O)c1cc2cc(F)ccc2[nH]1
active: [6] 56.2 µM | [7] 26.7 µM
inactive: [1] | [2] | [3] | [4] | [5]

c1ccc(C(NCCNC(c2ccccc2)c2ccccc2)c2ccccc2)cc1
inactive: [1] | [2] | [3] | [4] | [5] | [6] | [7]

CCCCS(=N)(=O)CC[C@H](N)C(=O)O (stereo partly specified)
inactive: [1] | [2] | [3] | [4] | [5] | [6] | [7]

COc1cc(CNC(=O)CCCCCCC(C)C)ccc1O
inactive: [1] | [2] | [3] | [4] | [5]

c1ccc2c(c1)CC(N1CCN(c3cccc4c3OCCO4)CC1)C2
inactive: [1] | [2] | [3] | [4] | [5] | [6] | [7]

NCC(O)c1ccc(O)c(O)c1 (stereo unspecified)
inactive: [1] | [2] | [3] | [4] | [5]

Cn1c(=O)c2[nH]c(C3CCCC3)nc2n(C)c1=O
inactive: [1] | [2] | [3] | [4] | [5] | [6] | [7] | [14]

S=C(S)N1CCCC1
active: [1] 7.94 µM | [6] 20 µM
inactive: [2] | [3] | [4] | [5] | [7] | [14]

CCCCCCCCCC(=O)NC(CN1CCOCC1)[C@H](O)c1ccccc1 (stereo partly specified)
inactive: [1] | [2] | [3] | [4] | [5] | [6] | [7]

O=C(O)/C=C/c1ccc(O)c(O)c1
inactive: [1] | [2] | [3] | [4] | [5] | [7]
active: [6] 44.7 µM
